# Measured values taken from PMC4336329 (PLoS ONE, 2015).
# Out of some 310,000 compounds screened, about 14,000 (4.5%) showed an effect of 50% or more. The effect is printed as a negative number. Shown is part of a subset that was picked to be rich in strong results.
# Target: human ether-à-go-go-related gene (hERG) potassium channel (human, UniProt Q12809)
# Test: primary screen, population patch clamp on CHO cells stably expressing hERG; higher = less effect of the substance
# 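Note: peak tail current of the secondary pulse compared with the same well before compound.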
# Sequence of human ether-à-go-go-related gene (hERG) potassium channel (Q12809 whole entry, looked up): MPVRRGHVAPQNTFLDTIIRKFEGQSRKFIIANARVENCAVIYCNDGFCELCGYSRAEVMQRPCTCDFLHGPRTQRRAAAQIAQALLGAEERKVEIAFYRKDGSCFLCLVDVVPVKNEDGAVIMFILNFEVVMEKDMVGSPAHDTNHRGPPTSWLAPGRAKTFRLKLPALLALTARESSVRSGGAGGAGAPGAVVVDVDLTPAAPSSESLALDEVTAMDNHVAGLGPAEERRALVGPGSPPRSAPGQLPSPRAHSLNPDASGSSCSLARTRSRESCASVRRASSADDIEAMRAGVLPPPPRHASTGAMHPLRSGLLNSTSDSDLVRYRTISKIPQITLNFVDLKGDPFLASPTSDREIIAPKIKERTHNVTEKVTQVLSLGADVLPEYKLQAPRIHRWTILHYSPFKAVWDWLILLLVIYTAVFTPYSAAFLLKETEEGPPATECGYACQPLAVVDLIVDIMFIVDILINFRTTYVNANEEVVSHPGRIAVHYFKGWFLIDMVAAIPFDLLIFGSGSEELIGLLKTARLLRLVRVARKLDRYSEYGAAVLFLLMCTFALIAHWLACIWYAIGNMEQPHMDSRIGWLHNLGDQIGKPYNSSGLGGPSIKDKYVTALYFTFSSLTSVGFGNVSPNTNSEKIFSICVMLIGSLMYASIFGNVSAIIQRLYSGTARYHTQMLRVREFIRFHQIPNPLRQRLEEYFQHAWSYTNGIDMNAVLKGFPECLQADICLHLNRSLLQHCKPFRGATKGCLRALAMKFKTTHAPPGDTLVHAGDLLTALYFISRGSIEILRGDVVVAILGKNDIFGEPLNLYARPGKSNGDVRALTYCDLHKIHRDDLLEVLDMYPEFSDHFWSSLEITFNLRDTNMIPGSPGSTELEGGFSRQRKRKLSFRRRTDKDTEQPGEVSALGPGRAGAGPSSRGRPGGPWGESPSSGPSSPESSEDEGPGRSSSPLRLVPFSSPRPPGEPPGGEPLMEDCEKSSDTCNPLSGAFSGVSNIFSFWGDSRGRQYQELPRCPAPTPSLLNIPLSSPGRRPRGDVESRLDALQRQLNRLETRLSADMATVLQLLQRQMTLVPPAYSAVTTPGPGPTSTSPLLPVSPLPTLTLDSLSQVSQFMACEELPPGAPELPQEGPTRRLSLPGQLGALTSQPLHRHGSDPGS
row,Structure (SMILES),"hERG current change (%, negative = inhibition) at 10uM [%]"
1,COc1cc2c(cc1OC)CN(C(=O)/C=C/c1ccc(F)cc1)CC2,-22.2
2,CC1CCN(C(=O)CSc2nc3c(c(=O)n(C)c(=O)n3C)n2C)CC1,10.5
3,O=C(NCCCn1ccnc1)/C(=C/c1ccc(F)cc1)NC(=O)c1ccccc1,-75.6
4,O=C(NCCNC(=O)c1ccc([N+](=O)[O-])cc1)c1ccncc1,12
5,COc1cccc(OCc2cc(C(=O)N3CCN(C(C)=O)CC3)no2)c1,-1.97
6,CCC(C)(C)n1nnnc1C(c1ccc(OC)c(OC)c1)N1CCN(c2ccc(OC)cc2)CC1.Cl (stereo not drawn),-15.9
7,CCOC(=O)c1cc2c(=O)n3ccccc3nc2n(CC(C)C)c1=NC(=O)c1c(-c2c(F)cccc2Cl)noc1C,5.66
8,COc1cccc(C(=O)NC2CC3CCCC(C2)N3CC(=O)Nc2ccccc2)c1.Cl (stereo not drawn),-54.4
9,CCSCCc1nnc(NC(=O)Nc2cccc(C(F)(F)F)c2)s1,15.2
10,CC12CCC(C(N)=O)(c3nc4ccccc4nc31)C2(C)C (stereo not drawn),-4.08
11,CCn1c(=O)c(C(=O)NNS(=O)(=O)c2ccc(NC(=O)OC)cc2)c(O)c2ccccc21,-56.3
12,O=C(CN1CCc2ccccc2C1)Nc1ccc(OC(F)(F)F)cc1,-6.92
13,O=C(NC(=S)N1CCCCC1c1cccnc1)c1ccccc1 (stereo not drawn),4.5
14,CC(C)(O)C#Cc1ccc(CN2CCCC(CNC(=O)c3ccco3)C2)cc1 (stereo not drawn),-10.9
15,CCN(CC)S(=O)(=O)c1ccc(NCCCn2ccnc2)c([N+](=O)[O-])c1,-57.2
16,O=C(c1ccc2c3c(cccc13)CC2)C1CCCN(Cc2ccccn2)C1 (stereo not drawn),-42.5
17,CCOc1ccc(CN2CCN(Cc3cnn(CC)c3C)CC2CCO)cc1 (stereo not drawn),-67.8
18,Cl.N=c1sccn1CC(=O)Nc1cccc(S(N)(=O)=O)c1,12.5
19,CNC(=O)CN(C)S(=O)(=O)c1ccc(OC)c(Cl)c1,6.65
20,CCc1cccc(NC(=O)CCc2c(C)nn(-c3ccc(N4CCCCC4)nn3)c2C)c1,-19
21,CC(=O)c1sc(NC(=O)CSCc2c(C)noc2C)nc1-c1ccccc1,-27.4
22,CCOC(=O)CSc1ncc(-c2ccc([N+](=O)[O-])cc2)[nH]1,-61
23,CCOCCn1c(SC(C)C(C)=O)nc2c1c(=O)[nH]c(=O)n2C (stereo not drawn),-42.8

row,Structure (SMILES),"hERG current change (%, negative = inhibition) at 10uM [%]"
1,CCN(CC)CCCNC(=O)c1nn(-c2ccc(OC)cc2OC)c(=O)c2ccccc12,-0.745
2,COc1ccc(-c2cc(=O)oc3cc(OCC(=O)N4C[C@H]5C[C@@H](C4)c4cccc(=O)n4C5)ccc23)cc1,-53.5
3,CC(=O)N1CCN(C(=O)CSc2cc(C)c(Br)cc2C)CC1,3.18
4,Cc1nnc(NC(=O)c2csc3c2CCC(C)C3)s1 (stereo not drawn),13.9
5,CCN(CCn1cccn1)C(=O)CCc1nnc(CCCc2ccccc2)o1,-37
6,O=c1ccc(Cl)cn1Cc1ccccc1F,5.34
7,COc1ccc(NS(=O)(=O)c2cc3c(cc2C)N(C)CCO3)c(OC)c1,1.28
8,COC(=O)Cc1[nH]n(-c2nc3ccccc3s2)c(=O)c1C(C)=O,21.6
9,O=C(COc1ccc(Br)cc1)Nc1ccc([N+](=O)[O-])cn1,-19.7
10,Cc1nnc(C)n1/N=C/c1cc(Br)ccc1O,9.86
11,CN1CCC(N(C)C(=O)c2sc3cc(F)ccc3c2Cl)CC1,-47.9
12,COc1ccc(C(c2nnnn2Cc2ccccc2)N2CCN(c3nc4ccccc4s3)CC2)cc1 (stereo not drawn),13.7
13,Cc1ccc(Nc2cc(C)nc(N3CCOCC3)n2)cc1,6.18
14,O=C(Nc1cc(C(=O)N2CCOCC2)ccc1N1CCCC1)c1cccs1,-75.9
15,CCOCCc1nnc(NC(=O)c2cccc(F)c2)s1,0.0842
16,COc1ccccc1NC(=S)N(Cc1ccc(C)cc1)Cc1ccccn1,-39.1
17,COC(=O)c1ccc(OCC(O)CNCC(c2ccc(OC)cc2)N(C)C)c(OC)c1 (stereo not drawn),-21.4
18,CCc1ccccc1OCCCN1CCCC1.O=C(O)C(=O)O,-17.6
19,CCOC(=O)C(C)On1c(-c2ccc(Cl)cc2)nc2ccc([N+](=O)[O-])cc21 (stereo not drawn),-20.4
20,Cc1ccc(-n2nnnc2SCC(=O)c2c(N)n(C3CC3)c(=O)[nH]c2=O)c(C)c1,-4.23
21,CC1CCCC(NC(=O)COC(=O)CN2C(=O)C3CCCCC3C2=O)C1C (stereo not drawn),10.3
22,CC(C)(C)[C@H]1CCC(=O)N([C@H](CSc2ccccc2)Cc2ccccc2)CC1,-3.06
